# High-throughput results: PubChem BioAssay, several laboratories
# tim23-1 inh: growth inhibitors of tim23-1 mutant yeast. S. cerevisiae tim23-1 growth, BacTiter-Glo luminescence, 24 h. inhibition, % at 20 µM. 1.3% of 330,000 active. AID 463212;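 active = growth inhibition of the mutant yeast at or above 50%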;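 also: temperature-sensitive mutant grown at 25 °C; plate controls were DMSO-treated mutant yeast for no effect and medium wells lacking yeast for full effect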
# tim10-1 inh: tim10-1 yeast growth inhibition; S. cerevisiae tim10-1 ts strain growth, BacTiter-Glo, 24 h; inhibition, % at 20 µM; 2.2% of 330,000 active; AID 463190;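 active = inhibition of at least 40%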;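 also: mutant grown at 25 °C; 0% = DMSO wells with yeast and 100% = wells holding no yeast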
# NALP1 inh: inhibitors of NALP1 inflammasome in yeast; 0.61% of 280,000 active; S. cerevisiae NALP1/ASC/caspase-1 growth, X-gal OD620, 72 h; inhibition, % at 10 µM; AID 2071; in the data active = inhibition mostly above about 24%, no sharp cut-off; inactive = mostly below about 32%
# NALP3 yeast inh: NALP3 inhibition in yeast; 0.39% of 330,000 active; Yeast reconstituted NLRP3/ASC/caspase-1, beta-gal luminescence, 24 h; inhibition, % at 10 µM;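 active = inhibition of 50% or more; inactive = inhibition below 50%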;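 also: plate controls were induced DMSO wells for no effect and uninduced yeast grown without galactose for full effect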
# PfHsp90 yeast 2: inhibits growth of yeast expressing Plasmodium falciparum Hsp90; S. cerevisiae expressing PfHsp90, BacTiter-Glo ATP, 48 h; yeast lacking PDR1 and PDR3 efflux regulators; 0.32% of 310,000 active; inhibition, % at 9.4 µM;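 active = every replicate shows inhibition above about 80%, whatever the replicate mean, limit read from the data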;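 also: 0% = DMSO neutral controls and 100% = 20 µM radicicol positive controls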
# TIM10 inh: inhibits growth of TIM10 yeast strain; 1.4% of 330,000 active; inhibition, % at 10 µM; S. cerevisiae TIM10 strain growth, BacTiter-Glo luminescence, 24 h;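 active = inhibition of 40% or more at the single tested concentration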;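 also: wild-type TIM10 isogenic control strain grown at permissive 25 °C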
# tim10-1 conf: confirmation of tim10-1 mutant yeast growth inhibitors; shares compounds with tim10-1 inh; S. cerevisiae tim10-1 ts strain growth, BacTiter-Glo, 24 h; inhibition, % at 20 µM; 56% of 7,400 active; AID 463213;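 active = inhibition of yeast growth at or above a set limit in either of two repeat tests at 20 µM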;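 also: tim10-1 mutant grown at permissive 25 °C to find synthetic lethal compounds; 0% = DMSO yeast wells and 100% = medium wells without yeast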
# An asterisk follows results filed as active; . = not tested or not shown. A selection: hits, their analogues and other compounds. The true share with any hit is near 4.2%.
SMILES,tim23-1 inh,tim10-1 inh,NALP1 inh,NALP3 yeast inh,PfHsp90 yeast 2,TIM10 inh,tim10-1 conf
O=C(c1ccc(-c2ccccc2Cl)o1)N1CCN(c2ccccc2O)CC1,48,44*,.,12,-20,16,28
O=C(N/N=C\c1ccccn1)C1c2ccccc2Oc2ccccc21,24,43*,11,2,7,5,18
Fc1c(F)c(C(F)(F)F)c(F)c(F)c1N/N=C\c1cccs1,43,47*,4,8,-39,37,69*
Cc1ccc(NCc2nnc(SCC(=O)N3c4ccccc4Sc4ccccc43)o2)c(C)c1,29,13,25,6,0,11,.
COc1ccc(C(=O)O/N=C(/C)c2cccs2)cc1,48,23,6,45,73,6,.
O=C(CN1C(=O)C(=O)N(Cc2ccco2)C1=O)c1c[nH]c2ccccc12,17,21,-1,8,15,4,.
O=C(OCc1ccc(Cl)c(Cl)c1)c1ccc[nH]1,23,18,40,16,23,-10,.
CCc1cccc2c1NC(=O)C2(O)N1CCCC(C)C1 (stereo not given),24,21,8,9,-3,6,.
CCCn1c(C(C)NC(=O)c2ccccc2)nc2ccccc21 (stereo not given),.,.,-137,.,32,.,.
COCC1CCN(C(=O)c2cc(COc3ccc4c(c3)CCCC4)on2)C1 (stereo not given),24,40*,27*,29,-19,12,20
CC(C)CN(CC(C)C)C(=S)Nc1ccc(Cl)cc1,44,55*,0,1,11,37,47*
Cn1c(=O)c2c(nc(Oc3ccc(-c4ccccc4)cc3)n2C)n(C)c1=O,14,40*,12,30,-5,19,5
COc1cc(C(=O)OC2CC3CCC2(C)C3(C)C)ccc1OC(C)=O (stereo not given),18,24,-10,3,2,-1,.
COc1cc(CNS(=O)(=O)c2ccc3c(c2)CC(C)N3C(C)=O)cc(OC)c1OC (stereo not given),2,-4,2,11,-30,5,.
COc1ccc2c(c1)C1C=CCC1C(c1cc3c(cc1Br)OCO3)N2 (stereo not given),28,51*,1,9,.,29,38*
CCOC(=O)NNc1ccccc1,4,-32,11,6,-14,-41,.
CCCCN1C(=O)N(c2nnc(C(C)(C)C)s2)C(O)C1c1ccc(C)cc1 (stereo not given),31,23,12,6,-4,23,.
CC(=O)C1=C(C)N(Cc2ccccc2)C(=O)N[C@H]1c1cccc(C(F)(F)F)c1,17,8,21,3,-12,-1,.
CCOc1cc(/C=C2\N=C(C)OC2=O)cc(Br)c1OCC(=O)OC,26,44*,22,0,.,16,10
CC(NC(=S)Nc1ccc(Cl)cc1Cl)C(c1cccs1)N1CCCC1 (stereo not given),34,41*,28,14,-4,26,10
COc1ccccc1N1CCN(C(=O)c2sc3nc(-c4ccccc4)cn3c2C)CC1,44,38,39,25,-3,33,.
COc1cccc2sc(NNC(=O)COc3ccccc3)nc12,-5,-13,-13,3,14,-4,.
Cc1cccc(NC(=S)N(CCN2CCOCC2)Cc2ccccc2F)c1,16,42*,-9,-3,3,-6,5
O=C(CNc1ccc2ccccc2c1)N/N=C/c1ccc([N+](=O)[O-])o1,38,47*,27,14,-7,33,41*
COc1ccc(NC(=O)C2=CC=CN3CCS(=O)(=O)N=C23)c(OC)c1,8,-4,.,20,24,-7,.
SMILES,tim23-1 inh,tim10-1 inh,NALP1 inh,NALP3 yeast inh,PfHsp90 yeast 2,TIM10 inh,tim10-1 conf
CCCc1cc(-c2n[nH]c(=S)n2-c2cccc(C)c2)cs1,49,46*,29,18,-30,28,39*
CC(=O)NC(c1cc(Cl)c2cccnc2c1O)C1CC1 (stereo not given),40,33,.,30,-10,4,.
Oc1ccccc1C=NNC(=S)Nc1ccc(F)cc1,.,.,.,.,-9,.,.
COc1ccc(/C=N/NC(=O)c2ccc3c(c2)NC(=O)C(C)(C)O3)cc1OC,-4,-12,17,16,8,5,.
Fc1ccc(F)c(NC(=S)NCCc2ccccc2)c1,28,46*,20,36,-27,35,28
CN1/C(=C\C=N\O)C(C)(C)c2ccccc21,7,20,4,14,-22,24,.
CCCN(CC1CC1)C(=O)CSc1ncnc2sccc12,20,-1,7,21,-39,8,.
Cc1cccc2sc(N(CCCN(C)C)C(=O)c3ccc(C(=O)c4ccccc4)cc3)nc12,3,43*,5,10,-14,27,7
CC(C)(C)NC(=O)c1ccc(Sc2ccccc2)c([N+](=O)[O-])c1,27,42*,31,25,54,16,20
c1ccc(Nc2nc(-c3ccccn3)cs2)cc1,33,46*,.,35,-8,34,23
CC(=O)c1ccc(S(=O)(=O)N2CCN(C(=O)c3ccc(-n4nc(C)c(Cl)c4C)cc3)CC2)cc1,20,41*,.,27,-23,13,19
Oc1cc(-c2ccccc2)c2ccccc2c1,47,54*,47,-38,-114,7,51*
N#Cc1cccc2c1-c1ccccc1/C2=N/NC(N)=O,18,-3,6,7,-8,-7,.
CN1/C(=C\C(=O)Nc2ccc(Br)cc2)C(C)(C)c2ccccc21,49,46*,22,19,9,39,54*
Cc1cccc2[nH]c3c(N4CCC5(CC4)OCCO5)ncnc3c12,33,51*,-25,2,.,22,32*
COc1ccc(C2N(c3ccc4c(c3)OCCO4)C(=O)C2(F)F)cc1OC (stereo not given),25,17,.,6,-13,20,.
Cc1ccccc1NC(=S)NCCSc1ccc(Cl)cc1,30,47*,0,23,-6,25,26
Nc1c(C(=O)NCc2ccccc2)c2nc3ccccc3nc2n1CCCN1CCOCC1,0,27,31,12,9,20,.
Cc1ccccc1NC(=O)c1ccc([N+](=O)[O-])o1,39,51*,0,13,13,37,42*
Cc1ccc(C)c(C2=NNC(=O)CC2)c1,13,2,.,6,0,7,.
Cc1nn(Cc2c(F)c(F)c(F)c(F)c2F)c(C)c1NC(=O)c1ccc(COc2ccc(Cl)cc2Cl)o1,35,49*,39,2,-28,37,41*
